Six compounds from PubChem BioAssay (EPA / NIEHS) can be followed below.

Each structure is given as a SMILES string. Activity calls are given as the source filed them. How the source made its calls: active means hit-call score of the fitted dose curve at least 0.9, where 1 is the maximum; inactive means score below 0.9.

Settings in all cases: mRNA level, 48 h; actives raise or lower the signal
Read-out in assay [1]: Cytochrome P450 4A22 (Homo sapiens) (UniProt Q5TCH4)
Nature of the assay: LTEA_HepaRG_CYP4A22: Life Technologies and Expression Analysis (LTEA) Assay for Cytochrome P450 4A22 (CYP4A22) using HepaRG (AID 2283495). In outline: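 Concentration-response (8 points, max 100 uM, 0.5% DMSO) in human HepaRG liver cells after 48 h exposure. CYP4A22 mRNA by TaqMan qRT-PCR with housekeeping-gene normalization.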

Read-out in assay [2]: Cytochrome P450 7A1 (Homo sapiens) (UniProt P22680)
The assay is described as follows: LTEA_HepaRG_CYP7A1: Life Technologies and Expression Analysis (LTEA) Assay for Cytochrome P450 7A1 (CYP7A1) using HepaRG (AID 2283496). A digest of the protocol:
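Gene expression endpoint in human HepaRG liver cells treated for 48 h with test chemicals (up to 100 uM, 0.5% DMSO). Values come from bidirectional concentration-response fitting versus DMSO.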

Read-out in assay [3]: Glutathione S-Transferase (GSTA2), GSTA2 (gene 2939)
Nature of the assay: LTEA_HepaRG_GSTA2: Life Technologies and Expression Analysis (LTEA) Assay for Glutathione S-Transferase (GSTA2) using HepaRG (AID 2283497). In outline:
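Differentiated human HepaRG cells were exposed in duplicate for 48 h in serum-free induction medium, 8 points from 100 uM top in half-log steps, 0.5% DMSO. GSTA2 mRNA was measured by TaqMan qRT-PCR, normalized to ACTB, GAPDH and POLR2A; bidirectional fit versus DMSO.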

Read-out in assay [4]: Glutamate-cysteine ligase catalytic (GCLC), GCLC (gene 2729)
The assay is described as follows: LTEA_HepaRG_GCLC: Life Technologies and Expression Analysis (LTEA) Assay for Glutamate-cysteine ligase catalytic (GCLC) using HepaRG (AID 2283498). A digest of the protocol: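 Differentiated HepaRG cells exposed 48 h in serum-free induction medium, eight-point half-log series topping at 100 uM in 0.5% DMSO, duplicates. GCLC mRNA by qRT-PCR normalized to ACTB, GAPDH and POLR2A, fitted bidirectionally versus DMSO.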

Read-out in assay [5]: Glutamate-cysteine ligase regulatory (GCLM), GCLM (gene 2730)
Nature of the assay: LTEA_HepaRG_GCLM: Life Technologies and Expression Analysis (LTEA) Assay for Glutamate-cysteine ligase regulatory (GCLM) using HepaRG (AID 2283500). A digest of the protocol: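 Human liver HepaRG cultures receive test chemicals for 48 hours at up to 100 uM in 0.5% DMSO. GCLM expression is measured by qRT-PCR and analysed for increases or decreases against vehicle.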

Read-out in assay [6]: Heat shock 70 kDa protein 1 (HSPA1A), gene 3303
The assay is described as follows: LTEA_HepaRG_HSPA1A: Life Technologies and Expression Analysis (LTEA) Assay for Heat shock 70 kDa protein 1 (HSPA1A) using HepaRG (AID 2283502). In outline:
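HSPA1A induction in human HepaRG liver cells is measured after 48 h of chemical treatment (100 uM maximum, 0.5% DMSO vehicle). Expression comes from qRT-PCR normalized to endogenous controls.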

Read-out in assay [7]: 3-Hydroxy-3-Methylglutaryl-CoA Synthase 2 (HMGCS2), HMGCS2 (gene 3158)
The assay is described as follows: LTEA_HepaRG_HMGCS2: Life Technologies and Expression Analysis (LTEA) Assay for 3-Hydroxy-3-Methylglutaryl-CoA Synthase 2 (HMGCS2) using HepaRG (AID 2283504). A digest of the protocol:
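This steatosis marker was read as HMGCS2 mRNA change in HepaRG cells treated 48 h with up to 100 uM chemical. Normalisation used housekeeping genes; activity in either direction was fitted relative to 0.5% DMSO vehicle.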

Read-out in assay [8]: Insulin Like Growth Factor 1 (IGF1), IGF1 (gene 3479)
Nature of the assay: LTEA_HepaRG_IGF1: Life Technologies and Expression Analysis (LTEA) Assay for Insulin Like Growth Factor 1 (IGF1) using HepaRG (AID 2283506). In outline:
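Using human HepaRG liver cells, IGF1 transcript induction or suppression is measured 48 h after dosing across eight concentrations capped at 100 uM. Values derive from bidirectional concentration-response fitting with DMSO as baseline.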

Read-out in assay [9]: Intercellular Adhesion Molecule 1 (ICAM1), ICAM1 (gene 3383)
The assay is described as follows: LTEA_HepaRG_ICAM1: Life Technologies and Expression Analysis (LTEA) Assay for Intercellular Adhesion Molecule 1 (ICAM1) using HepaRG (AID 2283507). A digest of the protocol:
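Using the human liver line HepaRG, compounds are tested in duplicate over 48 h at concentrations up to 100 uM. Expression is determined by TaqMan qRT-PCR, normalized to endogenous controls, and analysed relative to 0.5% DMSO vehicle.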

Read-out in assay [10]: Insulin-like growth factor-binding protein 1 (IGFBP1), IGFBP1 (gene 3484)
The assay is described as follows: LTEA_HepaRG_IGFBP1: Life Technologies and Expression Analysis (LTEA) Assay for Insulin-like growth factor-binding protein 1 (IGFBP1) using HepaRG (AID 2283508). In outline:
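HepaRG, 48 h, 8 conc. (max 100 uM, half-log), duplicates, 0.5% DMSO. Readout: TaqMan qRT-PCR, ACTB/GAPDH/POLR2A normalisation. Fit: bidirectional vs DMSO.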

Read-out in assay [11]: Interleukin 6 (IL6), IL6 (gene 3569)
Nature of the assay: LTEA_HepaRG_IL6: Life Technologies and Expression Analysis (LTEA) Assay for Interleukin 6 (IL6) using HepaRG (AID 2283509). In outline: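 HepaRG cells exposed in duplicate for 48 h to eight half-log concentrations, top 100 uM, in 0.5% DMSO serum-free induction medium. mRNA measured by qRT-PCR, normalized to ACTB, GAPDH and POLR2A. Bidirectional fit versus DMSO.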

Read-out in assay [12]: Interleukin 6 Receptor (IL6R), IL6R (gene 3570)
Nature of the assay: LTEA_HepaRG_IL6R: Life Technologies and Expression Analysis (LTEA) Assay for Interleukin 6 Receptor (IL6R) using HepaRG (AID 2283510).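 On AC50: TaqMan qRT-PCR signal normalized to ACTB GAPDH and POLR2A housekeeping genes.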 In outline:
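Concentration-response in human liver HepaRG cells: eight concentrations from 100 uM downward by half-logs, 48 h exposure, 0.5% DMSO vehicle. IL6R mRNA change measured by qRT-PCR and fitted in both directions relative to vehicle.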

Read-out in assay [13]: Keratin 19 (KRT19), KRT19 (gene 3880)
Nature of the assay: LTEA_HepaRG_KRT19: Life Technologies and Expression Analysis (LTEA) Assay for Keratin 19 (KRT19) using HepaRG (AID 2283512). A digest of the protocol:
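Readout is qRT-PCR of KRT19 mRNA, normalized to ACTB, GAPDH and POLR2A, from HepaRG cells treated 48 h with eight-point half-log dilutions topping at 100 uM. Activity in either direction is scored relative to 0.5% DMSO vehicle.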

Read-out in assay [14]: JUN Transcription Factor, JUN (gene 3725)
Nature of the assay: LTEA_HepaRG_JUN: Life Technologies and Expression Analysis (LTEA) Assay for JUN Transcription Factor using HepaRG (AID 2283513). In outline:
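Human HepaRG liver cells receive test chemicals in 0.5% DMSO for 48 h across an eight-point range topping at 100 uM. Expression changes in JUN are scored in both directions against the DMSO vehicle.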

Read-out in assay [15]: Lipase C (LIPC), LIPC (gene 3990)
The assay is described as follows: LTEA_HepaRG_LIPC: Life Technologies and Expression Analysis (LTEA) Assay for Lipase C (LIPC) using HepaRG (AID 2283514). A digest of the protocol: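 HepaRG cells, 48 h after plating, treated in duplicate for 48 h in serum-free induction medium over 8 half-log concentrations from 100 uM, 0.5% DMSO. LIPC mRNA by TaqMan qRT-PCR normalized to ACTB/GAPDH/POLR2A; bidirectional fit versus DMSO.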

Read-out in assay [16]: Hypoxia-inducible factor 1-alpha (Homo sapiens) (UniProt Q16665)
Nature of the assay: LTEA_HepaRG_HIF1A: Life Technologies and Expression Analysis (LTEA) Assay for Hypoxia-inducible factor 1 (HIF1A) Trancription factor using HepaRG (AID 2283503).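 Further: HIF1A transcript by TaqMan qRT-PCR normalized to ACTB GAPDH and POLR2A.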 A digest of the protocol: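 HepaRG, 48 h exposure, 8-pt half-log series from 100 uM, 0.5% DMSO vehicle, duplicates. Readout: HIF1A transcript by qRT-PCR (Fluidigm array), housekeeping-normalised. Bidirectional curve fit vs DMSO baseline.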

Read-out in another assay: HGF (gene 3082)
The assay is described as follows: LTEA_HepaRG_HGF: Life Technologies and Expression Analysis (LTEA) Assay for Hepatocyte Growth Facto (HGF) using HepaRG (AID 2283505). In outline:
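Using HepaRG monolayers kept in 0.5% DMSO, chemicals were tested in duplicate over eight half-log concentrations from 100 uM for 48 h. Endpoint: HGF mRNA change relative to DMSO, normalized to ACTB/GAPDH/POLR2A.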

Read-out in assay [17]: Potassium channel subfamily K member 1 (KCNK1), KCNK1 (gene 3775)
Nature of the assay: LTEA_HepaRG_KCNK1: Life Technologies and Expression Analysis (LTEA) Assay for Potassium channel subfamily K member 1 (KCNK1) using HepaRG (AID 2283511). In outline: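 Differentiated HepaRG cells, 48 h exposure in serum-free induction medium with 0.5% DMSO; 8 concentrations, half-log from 100 uM, duplicate. KCNK1 mRNA by qRT-PCR, normalized to ACTB, GAPDH, POLR2A; bidirectional fit vs DMSO.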

Read-out in assay [18]: Glutathione S-transferase M3 (GSTM3), GSTM3 (gene 2947)
Nature of the assay: LTEA_HepaRG_GSTM3: Life Technologies and Expression Analysis (LTEA) Assay for Glutathione S-transferase M3 (GSTM3) using HepaRG (AID 2283501). In outline:
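Expression of GSTM3 is determined by qRT-PCR in human liver HepaRG cells treated 48 h with an 8-point half-log range from 100 uM in 0.5% DMSO.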

Read-out in assay [19]: growth arrest and DNA damage 45 (GADD45G), GADD45G (gene 10912)
Nature of the assay: LTEA_HepaRG_GADD45G: Life Technologies and Expression Analysis (LTEA) Assay for growth arrest and DNA damage 45 (GADD45G) using HepaRG (AID 2283499). In outline: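 Concentration-response in HepaRG: 48 h dosing, 0.5% DMSO, highest level 100 uM. GADD45G expression by qRT-PCR, normalised to endogenous controls; bidirectional fit to DMSO.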

Sequence of Hypoxia-inducible factor 1-alpha (Homo sapiens) (Q16665 whole entry, looked up): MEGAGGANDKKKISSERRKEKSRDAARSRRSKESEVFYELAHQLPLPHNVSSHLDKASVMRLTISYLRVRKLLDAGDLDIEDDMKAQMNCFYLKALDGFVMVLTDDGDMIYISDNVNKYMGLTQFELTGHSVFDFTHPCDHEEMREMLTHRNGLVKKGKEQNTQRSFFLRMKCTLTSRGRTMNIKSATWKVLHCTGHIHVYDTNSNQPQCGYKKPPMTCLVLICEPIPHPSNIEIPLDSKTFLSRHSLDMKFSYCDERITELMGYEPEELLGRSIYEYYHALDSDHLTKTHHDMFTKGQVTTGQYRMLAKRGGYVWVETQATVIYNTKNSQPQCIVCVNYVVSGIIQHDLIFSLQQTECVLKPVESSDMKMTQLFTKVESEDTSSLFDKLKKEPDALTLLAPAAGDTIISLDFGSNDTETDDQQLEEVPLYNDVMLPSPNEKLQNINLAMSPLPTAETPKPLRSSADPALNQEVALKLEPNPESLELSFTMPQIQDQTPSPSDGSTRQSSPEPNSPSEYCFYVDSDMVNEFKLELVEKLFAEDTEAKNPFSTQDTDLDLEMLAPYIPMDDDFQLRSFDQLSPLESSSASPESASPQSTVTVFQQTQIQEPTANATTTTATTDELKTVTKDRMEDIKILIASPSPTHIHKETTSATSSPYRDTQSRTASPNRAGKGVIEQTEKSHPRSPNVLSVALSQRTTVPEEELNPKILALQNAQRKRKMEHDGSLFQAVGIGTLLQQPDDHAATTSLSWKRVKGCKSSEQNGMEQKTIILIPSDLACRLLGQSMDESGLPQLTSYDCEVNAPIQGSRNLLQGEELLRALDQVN

In the case of `C[C@]12CC[C@@H]3c4ccc(O)cc4CC[C@H]3[C@@H]1CC[C@H]2O`, the AC50 (usually the midpoint of the concentration-response curve, whichever way the signal moves) is 76 µM (active) in assay [1]; 12.5 µM (active) in assay [6]; 82.2 µM (active) in assay [7]; 50 µM (active) in [8]; 81.9 µM (active) in [15]. Also, the outcome in assay [2], in [3], in [4], in [5], in [9] and in assay [10] was inactive. The outcome in assay [11], in [12], in assay [13] and in assay [14] was inactive.
As to `NCc1cccc(C2CCN(C(=O)c3ccc(C#Cc4ccccc4F)o3)CC2)c1`, the AC50 was 81 µM (active) in assay [1]; 86.3 µM (active) in [2]; 78.9 µM (active) in [3]; 93.8 µM (active) in assay [7]; 79.5 µM (active) in the assay with HGF (gene 3082); 82.5 µM (active) in assay [12]. The AC50 in assay [13] was 9.92 µM (active); in assay [15], 76.6 µM (active). Besides, the compound was classed as inactive in [4], in assay [5], in assay [6], in assay [16], in assay [8] and in assay [9]. The call in assay [10], in [17] and in assay [14] was inactive.
In the case of `c1ccc2n[nH]nc2c1`, the result in assay [2], in assay [3], in [4], in [5], in assay [18] and in [6] was inactive. Moreover, the call (in assay [16]; in assay [7]; in the assay with HGF (gene 3082); in [8]; in assay [9]; in [10]) was inactive. The compound was called inactive in assay [11], in assay [12], in assay [17], in assay [13], in assay [14] and in assay [15].
`CCCOC(=O)c1cc(O)c(O)c(O)c1`: the AC50 was 4.41 µM (active) in assay [1], 17.9 µM (active) in [2], 50 µM (active) in assay [7] and 11.4 µM (active) in assay [8]. For the same compound, the outcome in assay [3], in [4], in assay [5], in assay [6], in assay [16] and in assay [10] was inactive. In addition, the compound was called inactive in [12], in assay [13], in [14] and in assay [15].
Consider `O=C(Nc1ccc(Cl)cc1)Nc1ccc(Cl)c(Cl)c1`, for which the AC50 was 24.2 µM (active) in assay [1]; 26 µM (active) in [2]; 27.2 µM (active) in [3]; 22.8 µM (active) in assay [19]; 29.1 µM (active) in assay [6]; 72.1 µM (active) in assay [16]. Further, the half-maximal activity concentration (AC50) in assay [7] is 28.6 µM (active); in the assay with HGF (gene 3082), 50 µM (active); in assay [8], 24.4 µM (active); in assay [10] it was 27.7 µM (active); in [11] it was 23.3 µM (active); in assay [13] it was 14.6 µM (active). The AC50 is 22.8 µM (active) in assay [14] and 15.1 µM (active) in assay [15]. Besides, the outcome in assay [5], in assay [18], in [9] and in assay [12] was inactive.
Regarding `CCN(Cc1cccc(S(=O)(=O)O)c1)c1ccc(C(=C2C=CC(=[N+](CC)Cc3cccc(S(=O)(=O)O)c3)C=C2)c2ccccc2S(=O)(=O)[O-])cc1`, the call in [1], in assay [2], in assay [3], in assay [4], in assay [5] and in assay [6] was inactive. Also, the call in assay [16], in [7], in [8], in assay [9], in [10] and in assay [11] was inactive. Besides, the compound was called inactive in assay [12], in assay [13], in assay [14] and in assay [15].
